The panel holds about 83,000 compounds, 20% with a hit somewhere; the sample as a whole holds those more often.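 Single-dose data. Exposure time 48 hours. Values below 10 considered active.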 Unmarked numbers belong to inactive results. Calls of active or inactive are those of the source.

This note sets out measurements from PubChem BioAssay (NCI).

In this assay the test system is ACHN renal. As to the kind of experiment: NCI-60 one-dose screen, 48 h (100 = growth as untreated, 0 = no growth, -100 = all killed). The following applies: 10 µM unless noted.
`N#C/C(C(=O)c1ccccc1)=C1/C(=O)Nc2ccc(F)cc21`: the growth is 92.6%.
For `C=C(C)[C@@H]1CC[C@]2(C(=O)NCCCN)CC[C@]3(C)[C@H](CC[C@@H]4[C@@]5(C)CC[C@H](O)C(C)(C)[C@@H]5CC[C@]43C)[C@@H]12`, the growth was -49.2% [100 µM] (active).
The value for `O=C1/C(=C\c2cn(CC(O)CN3CCCCC3)c3ccccc23)c2ccccc2N1c1c(Cl)cccc1Cl` (stereo not drawn) was -90.5% (active); that for `COc1ccc(OC)c([N+](=O)[O-])c1C(=O)CNC(C)=O` was 100%.
Take `Nc1cccc2c1C(=O)c1cccc(NC(=O)c3ccccc3)c1C2=O`: the growth is 41.5%.
The value for `CCNc1cc2c(cc1Br)-c1ccccc1C2=O` was 98.2%; that for `CCOc1cccc2c(NC(C)CCCN(CC)CC)c(C)cnc12` (stereo not drawn) was 109%; that for `COc1cc(/C=C/C(=O)/C=C/c2ccc(-n3ccnc3C)cc2)ccc1O` was 58.8%.
The same measure for `COc1cc(-c2nc(SCCC(C)C)nc(Nc3ccccc3)c2C#N)cc(OC)c1OC`: 94%.
The value for `CN(C)C(=S)Sc1ccc([N+](=O)[O-])cc1[N+](=O)[O-]` was -44.4% (active); that for `Nc1ccc(Cl)c([N+](=O)[O-])c1` was 87%; that for `CCCCCCCCCCCCNC(=S)N/N=C/c1ccccc1O` was 77.1%.
As to `CC1(C)CC[C@]2(C(=O)OC(=O)[C@]34CCC(C)(C)C[C@@H]3C3=CC[C@@H]5[C@@]6(C)CCC(=O)C(C)(C)[C@@H]6CC[C@@]5(C)[C@]3(C)CC4)CC[C@]3(C)C(=CC[C@@H]4[C@@]5(C)CCC(=O)C(C)(C)[C@@H]5CC[C@]43C)[C@H]2C1`, the growth is 73.8% [100 µM].
Turning to `COc1cccc(-c2[nH]c(=S)ncc2C(=O)c2ccccc2)c1`, the growth is 91.1%.
Turning to `O=C(N=c1n(-c2ccccc2)nc2n1CCN2C1=NCCN1C(=O)c1ccc(Cl)cc1)c1ccc(Cl)cc1`, the growth was 59.1%.
Turning to `COc1cc2c(=O)[nH]c3cc([N+](=O)[O-])ccc3c2cc1[N+](=O)[O-]`, the growth is 21.8%.
The same measure for `NC(=O)CC1C=CCC1` (stereo not drawn): 100%; for `O=C(Nc1cccc2ccccc12)c1cc2ccccc2cc1O`: 1.41% (active).
The value for `Cc1ccc(N)c(O)c1` was 91%; that for `CCOC(=O)CCC[P+](c1ccccc1)(c1ccccc1)c1ccccc1` was 97.9%; that for `CCN(CC)c1cc(N)c(Cc2c(N)cc(N(CC)CC)cc2Cl)c(Cl)c1` was 80.2%.
The value for `CSc1nc(N)c(N=Nc2ccc(S(=O)(=O)Nc3nnc(C)s3)cc2)c(=O)[nH]1` was 102%; that for `CC1(C)C(=O)/C(=C\c2cccnc2)C[C@]2(C)[C@H]3CC[C@@H]4[C@H]5[C@H](C(=O)/C=C/c6cccnc6)CC[C@]5(C(=O)O)CC[C@@]4(C)[C@]3(C)CC[C@@H]12` was -71.1% [100 µM] (active).
For the molecule `N#CCCc1c[nH]c2ccccc12`, the growth is 97%.
As to `C[C@@H]1C[C@H]2C(=O)O[C@@H](C)[C@H](NC(=O)[C@H](Cc3cc(F)cc(F)c3)NC(=O)Nc3ccc(C4CC4)cc3F)C(=O)N3CCC[C@H]3C(=O)N3CCCC[C@H]3C(=O)N[C@@H](C)C(=O)N2C1`, the growth is 11.5%.
The value for `CCN(CC)CCCC(C)Nc1c2ccc(C)cc2nc2ccc(OC)cc12` (stereo not drawn) was 25.5%.
The same measure for `C#CCNC(=O)CC[C@]1(C)[C@H]2CC[C@@H]3[C@@H]([C@@](C)(O)CCC=C(C)C)CC[C@@]3(C)[C@]2(C)CC[C@H]1C(=C)C`: 7.69% [100 µM] (active); for `CC1(C)CC[C@]2(C(=O)O)CC[C@]3(C)C(=CC[C@@H]4[C@@]5(C)C/C(=C/c6ccco6)C(=O)C(C)(C)[C@@H]5CC[C@]43C)[C@@H]2C1`: -71.8% [100 µM] (active); for `C=C(C)[C@@H]1CC[C@]2(C(=O)O)CC[C@]3(C)[C@H](CC[C@@H]4[C@@]5(C)C/C(=C/c6ccco6)C(=O)C(C)(C)[C@@H]5CC[C@]43C)[C@@H]12`: -89.8% [100 µM] (active).
As to `C[n+]1cccc(NC(=O)c2ccc3ccc4ccc(C(=O)Nc5ccc[n+](C)c5)nc4c3n2)c1`, the growth is 41.8%.
The value for `Cc1ccc(S(=O)(=O)N/N=C2\CC3CCC2(C)C3(C)C)cc1` (stereo not drawn) was 102%; that for `CCOC(=O)c1nn(C2CCCCO2)c2ccc(NC(=O)Cn3nnc4ccccc43)cc12` (stereo not drawn) was 98.6%.
With `Cn1cc(-c2nnc(-c3cn(C)c4ncc(Br)cc34)o2)c2ccccc21`, the growth is 81.4%.
The same measure for `O=C(Nc1ccc(Oc2ccc(F)cc2)c(Cl)c1)c1cccnn1`: 73.7%; for `Cc1ccc2c(n1)C(=O)C(Cl)=C(Nc1ccc(N3CCN(C)CC3)cc1)C2=O`: -93.8% (active); for `c1cc2ccc1CNCCN1CCNCc3ccc(cc3)Oc3ccc(cc3)CNCCN(CCNCc3ccc(cc3)O2)CCNCc2ccc(cc2)Oc2ccc(cc2)CNCC1`: 84.4%.
As for `Cc1ccc(-c2cn(C/C=C3\C=CN(S(=O)(=O)c4ccccc4)CC3)nn2)cc1`, the growth was 95.8%.
The value for `CCCCCCCCN(CCCCCCCC)CC(O)c1ccc(Cl)c(C)c1Cl` (stereo not drawn) was 74.7%.
